Test results reported in PubChem BioAssay (EPA / NIEHS).
Values joined by “and” are separate entries in the source; they are usually repeats but may differ in a detail not shown here. Equal values may be shown once. Some structures have more than one record in an assay (separate samples or runs), and their calls can disagree. Active and inactive are the calls of the source. How the source made its calls: active means hit-call score of the fitted dose curve at least 0.9, where 1 is the maximum; inactive means score below 0.9.

assay: BSK_IMphg_SRB.Mphg: Macrophage Viability Assessment in the BioMAP Diversity Plus: IMphg Assay (AID 2284295); conditions: primary human endothelial cells with macrophages
Procedure: BSK_IMphg is a cell-based, multiplexed-readout assay that uses venular endothelial cells and macrophages, a human vascular primary cell, with measurements taken at 24 hours after chemical dosing in a microplate: 96-well plate.BSK_IMphg_SRB.Mphg is an assay component measured in the BSK_IMphg assay. It measures […] related to cell death using Sulforhodamine staining technology.Data from the assay component BSK_IMphg_SRB.Mphg was analyzed at the endpoint, BSK_IMphg_SRB.Mphg, in the positive analysis fitting direction relative to DMSO as the negative control and baseline of activity. Using a type of viability reporter, gain or loss-of-signal activity can be used to understand protein changes. To generalize the intended target to other relatable targets, this assay endpoint is annotated to the 'cell morphology' intended target family, where the subfamily is 'cell conformation'.
The levels of cell surface (or secreted, indicated by the prefix "s") biomarker endpoints were measured by ELISA. Overt cytotoxicity to cells in confluent adherent cultures (all systems other than the BT system) was assessed by measuring total protein levels using sulforhodamine B (SRB) staining in parallel cultures at the time of biomarker measurements, indicated as SRB endpoints. For proliferation assays for adherent cell types, individual cell types are cultured at sub-confluence and relative cell numbers quantified by SRB staining at time points optimized for each system (48 h: 3C and CASM3C systems; 72 h: BT and HDF3CGF systems; 96 h: SAg system). SRB was performed by staining cells with 0.1% SRB after fixation with 10% TCA and reading wells at 560 nm.Viability and proliferation of PBMC (T cells) was quantified by Alamar Blue reduction for the SAg and BT systems. For PBMC viability (referred to as PBMC Cytotoxicity within the assay endpoint names), cells were plated (75,000/well in a 96-well plate) and then chemical samples added for 1 h before addition of activators, SEB and TSST-1 (20 ng/mL final concentration each). Cells were incubated for 90 h. Then, Alamar Blue (20 uL/well) (Invitrogen, Cat DAL1100) was added for 6 h, and the plates were read with a fluorescence microplate reader at 546/580 nm (excitation/emission). For PBMC proliferation, cells were plated and activated as above but incubated for only 16 h prior to addition of Alamar Blue. Plates were read after 6 h.

Structure (SMILES)	outcome	AC50
CCO[Si](CCC(F)(F)C(F)(F)C(F)(F)C(F)(F)C(F)(F)C(F)(F)F)(OCC)OCC	inactive	–
OCC(F)(F)C(F)(F)C(F)(F)C(F)(F)C(F)(F)C(F)(F)F	inactive	21600 nM (active)
FC(F)(F)C(F)(F)C(F)(F)C(F)(F)C(F)(F)C(F)(F)C(F)(F)I	inactive	–
O=C(O)C(F)(F)C(F)(F)C(F)F	inactive	–
O=P(O)(O)OCCC(F)(F)C(F)(F)C(F)(F)C(F)(F)C(F)(F)C(F)(F)F	inactive	–
N=C(N)C(F)(F)C(F)(F)C(F)(F)C(F)(F)C(F)(F)C(F)(F)C(F)(F)F	inactive	–
O=C(O)C(F)(F)C(F)(F)C(F)(F)C(F)(F)C(F)(F)C(F)(F)C(F)(F)C(F)(F)C(F)(F)C(F)F	–	49 µM (active) and 22.5 µM (active)
COC(=O)CCC(F)(F)C(F)(F)C(F)(F)C(F)(F)F	inactive	–
FC(F)(F)C(F)(F)C(F)(F)C(F)(F)CCI	inactive	–
O=C(O)C(F)(F)C(F)(F)C(F)(F)C(F)(F)C(F)(F)C(F)(F)C(F)(F)C(F)(F)Cl	inactive	44400 nM (active)
NC(=O)C(F)(F)C(F)(F)C(F)(F)C(F)(F)F	inactive	–
FC(F)(F)C(F)(F)C(F)(F)C(F)(F)C(F)(F)CCI	inactive	–
CCCCCCCCC(F)(F)C(F)(F)C(F)(F)C(F)(F)C(F)(F)C(F)(F)F	inactive	–
O=S(=O)(OCC(F)F)C(F)(F)F	inactive	221 nM (active)
OCCCC(F)(F)C(F)(F)C(F)(F)F	inactive	–
FC(F)(F)C(F)(F)C(F)(F)C(F)(F)C(F)(F)C(F)(F)C(F)(F)C(F)(F)F	inactive	–
C=CC(F)(F)C(F)(F)C(F)(F)C(F)(F)C(F)(F)C(F)(F)C(F)(F)C(F)(F)C=C	inactive	–

Structure (SMILES)	outcome	AC50
OCC(F)(F)C(F)(F)C(F)(F)C(F)(F)C(F)(F)C(F)F	inactive	596 nM (active)
O=C(O)C(F)(OC(F)(F)C(F)(OC(F)(F)C(F)(OC(F)(F)C(F)(F)C(F)(F)F)C(F)(F)F)C(F)(F)F)C(F)(F)F (stereo not given)	inactive	–
O=C(O)C(F)(F)C(F)(F)OC(F)(F)F	inactive	–
C=C(C)C(=O)OCC(F)(F)C(F)(F)C(F)(F)C(F)(F)C(F)(F)C(F)(F)C(F)(F)F	inactive	24.8 nM (active)
FC(F)(F)C(F)(F)CNCC(F)(F)C(F)(F)F	inactive	–
Cc1ccc(S(=O)(=O)OCC(F)(F)C(F)(F)C(F)(F)C(F)(F)C(F)(F)C(F)F)cc1	inactive	–
FC1CC(F)(F)C(F)(F)C1(F)F (stereo not given)	inactive	–
C=C(C)C(=O)OCC(F)(F)C(F)(F)C(F)(F)F	inactive	–
O=S(=O)(O)C(F)(F)C(F)(F)C(F)(F)C(F)(F)C(F)(F)C(F)(F)C(F)(F)F	inactive	–
FC(F)(I)C(F)(F)C(F)(F)C(F)(F)I	inactive	47.8 µM (active) and 45.9 µM (active)
FC(F)(F)C(F)(F)C(F)(F)C(F)(F)C(F)(F)C(F)(F)C(F)(F)C(F)(F)CCS	inactive	–
C=C(C)C(=O)OCCC(F)(F)C(F)(F)C(F)(F)C(F)(F)C(F)(C(F)(F)F)C(F)(F)F	inactive	–
FC(F)(F)C(F)(F)C(F)(F)C(F)(F)C(F)(F)C(F)(F)CC1CO1 (stereo not given)	inactive	–
O=C(O)C(F)(F)C(F)(F)C(F)(F)C(F)(F)C(F)(F)C(F)(F)C(F)(F)C(F)(F)C(F)(F)C(F)(F)C(F)(F)C(F)(F)F	inactive	–
O=C(O)C(F)(OC(F)(F)C(F)(OC(F)(F)C(F)(F)C(F)(F)F)C(F)(F)F)C(F)(F)F (stereo not given)	inactive	–
O=C(O)C(F)(F)C(F)(F)C(F)(F)C(F)(F)F	inactive	–
O=C(Cl)C(F)(F)C(F)(F)C(F)(F)C(F)(F)C(F)(F)C(F)(F)C(F)(F)C(F)(F)F	inactive	–
